compound: Cc1cnc(Nc2ccc(OCCN3CCCC3)cc2)nc1Nc1cccc(S(=O)(=O)NC(C)(C)C)c1 [Fedratinib]; assay: percent of DMSO control binding (KINOMEscan); higher = weaker binding / less inhibition; extreme values may be limits of the assay; conditions: concentration: 100 nM

Sequence of UniProt Q96BR1 (Q96BR1 whole entry): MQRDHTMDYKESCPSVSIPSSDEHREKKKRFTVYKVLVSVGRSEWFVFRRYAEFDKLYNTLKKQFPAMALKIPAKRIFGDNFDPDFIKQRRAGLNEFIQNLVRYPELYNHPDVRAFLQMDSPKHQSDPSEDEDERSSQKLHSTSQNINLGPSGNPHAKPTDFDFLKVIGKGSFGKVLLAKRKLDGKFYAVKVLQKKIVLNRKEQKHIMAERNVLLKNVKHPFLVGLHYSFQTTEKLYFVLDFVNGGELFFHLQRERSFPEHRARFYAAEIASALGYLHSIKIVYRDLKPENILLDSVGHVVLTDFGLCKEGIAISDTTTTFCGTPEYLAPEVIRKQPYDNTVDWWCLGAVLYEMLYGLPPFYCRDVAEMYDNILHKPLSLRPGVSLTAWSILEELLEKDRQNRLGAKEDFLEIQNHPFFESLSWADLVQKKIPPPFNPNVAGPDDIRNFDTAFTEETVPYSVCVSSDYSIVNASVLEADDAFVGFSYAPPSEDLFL
Sequence of UniProt Q9Y6R4 (Q9Y6R4 whole entry): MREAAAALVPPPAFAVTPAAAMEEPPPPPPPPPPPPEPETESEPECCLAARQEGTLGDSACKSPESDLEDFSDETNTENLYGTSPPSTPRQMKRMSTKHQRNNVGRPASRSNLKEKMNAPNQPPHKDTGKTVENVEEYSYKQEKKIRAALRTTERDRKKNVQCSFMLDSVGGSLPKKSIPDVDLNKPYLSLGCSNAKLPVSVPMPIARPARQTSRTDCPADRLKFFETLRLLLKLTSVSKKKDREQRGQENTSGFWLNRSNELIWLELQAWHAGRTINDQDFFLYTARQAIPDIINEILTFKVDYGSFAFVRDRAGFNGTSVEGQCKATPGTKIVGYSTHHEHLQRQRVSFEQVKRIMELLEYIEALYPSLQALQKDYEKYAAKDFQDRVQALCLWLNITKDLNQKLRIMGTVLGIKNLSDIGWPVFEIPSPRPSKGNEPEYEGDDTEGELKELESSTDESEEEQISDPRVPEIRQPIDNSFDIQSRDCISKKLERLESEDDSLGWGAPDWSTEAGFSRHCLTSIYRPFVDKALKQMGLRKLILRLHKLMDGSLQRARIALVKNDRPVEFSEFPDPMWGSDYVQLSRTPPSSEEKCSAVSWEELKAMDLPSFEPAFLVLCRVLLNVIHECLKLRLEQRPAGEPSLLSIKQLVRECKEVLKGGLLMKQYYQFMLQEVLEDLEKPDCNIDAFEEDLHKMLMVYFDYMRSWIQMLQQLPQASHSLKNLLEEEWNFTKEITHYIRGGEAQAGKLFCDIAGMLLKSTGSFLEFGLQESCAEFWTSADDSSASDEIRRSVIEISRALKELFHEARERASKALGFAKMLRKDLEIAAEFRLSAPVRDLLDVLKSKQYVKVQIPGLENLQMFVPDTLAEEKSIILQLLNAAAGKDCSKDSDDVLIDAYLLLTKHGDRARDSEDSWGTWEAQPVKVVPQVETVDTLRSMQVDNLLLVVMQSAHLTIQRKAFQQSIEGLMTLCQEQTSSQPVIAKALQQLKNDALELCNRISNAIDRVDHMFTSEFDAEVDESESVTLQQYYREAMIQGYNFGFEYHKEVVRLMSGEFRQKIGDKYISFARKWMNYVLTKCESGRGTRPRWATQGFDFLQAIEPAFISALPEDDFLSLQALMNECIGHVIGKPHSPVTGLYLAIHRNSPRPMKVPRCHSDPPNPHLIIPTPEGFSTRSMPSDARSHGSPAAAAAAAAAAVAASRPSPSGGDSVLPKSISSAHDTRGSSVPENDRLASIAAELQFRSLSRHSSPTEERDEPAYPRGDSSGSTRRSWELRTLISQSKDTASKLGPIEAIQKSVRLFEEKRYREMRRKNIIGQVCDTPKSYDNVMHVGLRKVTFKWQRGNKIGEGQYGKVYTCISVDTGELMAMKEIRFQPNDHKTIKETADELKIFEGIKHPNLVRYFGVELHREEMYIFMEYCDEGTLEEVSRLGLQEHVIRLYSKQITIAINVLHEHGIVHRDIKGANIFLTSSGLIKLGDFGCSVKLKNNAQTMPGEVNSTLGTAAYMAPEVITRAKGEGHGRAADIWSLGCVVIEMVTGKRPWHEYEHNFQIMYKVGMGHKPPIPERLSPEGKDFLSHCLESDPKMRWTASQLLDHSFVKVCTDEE
Sequence of UniProt Q9UBF8 (Q9UBF8 whole entry, looked up): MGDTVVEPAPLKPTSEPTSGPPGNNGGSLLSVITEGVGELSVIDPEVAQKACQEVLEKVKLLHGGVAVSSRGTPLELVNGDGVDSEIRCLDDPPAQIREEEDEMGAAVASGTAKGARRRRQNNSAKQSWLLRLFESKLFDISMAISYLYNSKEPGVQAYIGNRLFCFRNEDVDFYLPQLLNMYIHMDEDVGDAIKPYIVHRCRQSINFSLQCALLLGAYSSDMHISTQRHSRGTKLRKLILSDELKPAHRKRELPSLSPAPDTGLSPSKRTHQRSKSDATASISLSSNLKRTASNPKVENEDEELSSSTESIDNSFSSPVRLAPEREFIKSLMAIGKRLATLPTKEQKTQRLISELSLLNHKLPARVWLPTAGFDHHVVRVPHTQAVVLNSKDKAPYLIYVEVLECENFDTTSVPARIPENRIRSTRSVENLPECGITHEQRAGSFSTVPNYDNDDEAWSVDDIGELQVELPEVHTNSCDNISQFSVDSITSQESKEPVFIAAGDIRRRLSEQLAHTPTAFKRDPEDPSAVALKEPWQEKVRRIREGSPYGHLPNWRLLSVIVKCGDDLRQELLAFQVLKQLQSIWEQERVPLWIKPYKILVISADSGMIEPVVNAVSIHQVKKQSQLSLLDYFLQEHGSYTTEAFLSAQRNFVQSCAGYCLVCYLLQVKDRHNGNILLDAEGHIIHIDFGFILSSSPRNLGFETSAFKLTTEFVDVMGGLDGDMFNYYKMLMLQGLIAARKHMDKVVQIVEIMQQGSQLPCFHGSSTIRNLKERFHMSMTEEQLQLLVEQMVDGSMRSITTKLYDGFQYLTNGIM
Sequence of UniProt P17948 (P17948 whole entry): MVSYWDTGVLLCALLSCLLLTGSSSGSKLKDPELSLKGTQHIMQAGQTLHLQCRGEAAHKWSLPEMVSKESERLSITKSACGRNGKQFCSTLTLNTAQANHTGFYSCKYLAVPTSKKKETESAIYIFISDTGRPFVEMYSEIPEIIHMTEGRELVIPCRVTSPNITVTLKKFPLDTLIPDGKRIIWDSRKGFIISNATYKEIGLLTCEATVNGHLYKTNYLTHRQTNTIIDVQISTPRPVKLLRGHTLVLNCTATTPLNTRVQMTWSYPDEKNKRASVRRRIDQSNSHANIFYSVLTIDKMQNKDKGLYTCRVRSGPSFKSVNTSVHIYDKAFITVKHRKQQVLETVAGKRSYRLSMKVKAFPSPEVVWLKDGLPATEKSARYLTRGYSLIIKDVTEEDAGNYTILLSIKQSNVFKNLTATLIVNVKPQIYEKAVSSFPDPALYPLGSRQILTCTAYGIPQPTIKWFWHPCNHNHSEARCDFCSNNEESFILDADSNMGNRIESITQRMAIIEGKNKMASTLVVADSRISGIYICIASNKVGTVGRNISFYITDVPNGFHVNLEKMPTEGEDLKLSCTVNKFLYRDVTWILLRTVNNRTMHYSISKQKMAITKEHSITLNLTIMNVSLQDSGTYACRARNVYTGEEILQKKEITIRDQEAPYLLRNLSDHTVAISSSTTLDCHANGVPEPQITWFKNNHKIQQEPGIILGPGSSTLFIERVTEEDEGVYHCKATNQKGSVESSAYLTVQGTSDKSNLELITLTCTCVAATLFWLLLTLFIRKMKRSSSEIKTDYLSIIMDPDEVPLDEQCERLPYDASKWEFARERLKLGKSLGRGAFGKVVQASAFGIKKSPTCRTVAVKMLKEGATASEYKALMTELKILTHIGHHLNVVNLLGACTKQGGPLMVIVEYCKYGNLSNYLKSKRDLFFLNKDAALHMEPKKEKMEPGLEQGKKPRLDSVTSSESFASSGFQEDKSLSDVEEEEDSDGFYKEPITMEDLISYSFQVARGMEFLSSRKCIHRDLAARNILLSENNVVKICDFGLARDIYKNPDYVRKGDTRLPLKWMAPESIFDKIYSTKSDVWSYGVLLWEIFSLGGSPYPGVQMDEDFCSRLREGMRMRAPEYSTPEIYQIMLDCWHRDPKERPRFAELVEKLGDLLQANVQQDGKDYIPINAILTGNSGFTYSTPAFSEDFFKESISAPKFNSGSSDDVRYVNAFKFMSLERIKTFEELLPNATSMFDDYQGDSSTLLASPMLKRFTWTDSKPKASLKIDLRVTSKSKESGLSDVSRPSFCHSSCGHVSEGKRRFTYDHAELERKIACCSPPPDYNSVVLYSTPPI
Sequence of UniProt P07948 (P07948 whole entry, looked up): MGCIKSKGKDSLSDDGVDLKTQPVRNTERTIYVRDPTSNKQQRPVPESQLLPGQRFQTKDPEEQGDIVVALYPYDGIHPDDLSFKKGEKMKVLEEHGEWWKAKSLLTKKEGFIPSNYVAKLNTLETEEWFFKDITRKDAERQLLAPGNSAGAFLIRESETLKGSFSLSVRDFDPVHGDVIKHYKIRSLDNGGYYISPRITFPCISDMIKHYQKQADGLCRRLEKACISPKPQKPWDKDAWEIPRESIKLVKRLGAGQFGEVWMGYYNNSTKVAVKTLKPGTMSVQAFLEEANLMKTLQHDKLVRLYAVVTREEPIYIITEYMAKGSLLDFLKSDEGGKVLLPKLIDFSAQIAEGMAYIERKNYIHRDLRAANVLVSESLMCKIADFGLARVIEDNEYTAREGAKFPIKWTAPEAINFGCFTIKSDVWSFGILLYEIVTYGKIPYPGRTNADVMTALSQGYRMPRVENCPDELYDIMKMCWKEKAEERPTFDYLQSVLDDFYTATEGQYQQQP

Row | Target | percent of DMSO control binding [%]
1 | HIPK2 (UniProt Q9H2X6) | 79
2 | FGFR3(G697C) (UniProt P22607) | 78
3 | CDK9 (UniProt P50750) | 97
4 | LYN (UniProt P07948) | 100
5 | RSK1(Kin.Dom.1-N-terminal) (UniProt Q15418) | 89
6 | FLT1 (UniProt P17948) | 100
7 | LTK (UniProt P29376) | 100
8 | PFCDPK1(P.falciparum) | 100
9 | BRK (UniProt Q13882) | 87
10 | CAMK1B (UniProt Q6P2M8) | 66
11 | PIP5K1C (UniProt O60331) | 100
12 | JAK1(JH2domain-pseudokinase) (UniProt P23458) | 80
13 | MEK2 (UniProt P36507) | 66
14 | SgK110 (UniProt P0C264) | 100
15 | FLT4 (UniProt P35916) | 100
16 | PKN1 (UniProt Q16512) | 100
17 | MLK2 (UniProt Q02779) | 78
18 | HCK (UniProt P08631) | 100
19 | BRAF(V600E) | 95

Row | Target | percent of DMSO control binding [%]
20 | PIK3CD (UniProt O00329) | 75
21 | MET(M1250T) (UniProt P08581) | 94
22 | ERK3 (UniProt Q16659) | 100
23 | CDKL5 (UniProt O76039) | 91
24 | PIP5K1A (UniProt Q99755) | 17
25 | SGK3 (UniProt Q96BR1) | 91
26 | RPS6KA4(Kin.Dom.2-C-terminal) (UniProt O75676) | 39
27 | MET(Y1235D) (UniProt P08581) | 100
28 | WNK1 (UniProt Q9H4A3) | 100
29 | MLK1 (UniProt P80192) | 96
30 | MAP3K4 (UniProt Q9Y6R4) | 77
31 | PIK4CB (UniProt Q9UBF8) | 97
32 | MAP3K3 (UniProt Q99759) | 78
33 | IGF1R (UniProt P08069) | 100
34 | p38-alpha (UniProt Q16539) | 78
35 | DYRK1B (UniProt Q9Y463) | 97
36 | EPHB1 (UniProt P54762) | 100
37 | LKB1 (UniProt Q15831) | 40
38 | ERBB4 (UniProt Q15303) | 100

— the supplement of paper PMC10382584, “Macrocyclization of linear molecules by deep learning to facilitate macrocyclic drug candidates discovery” (Nature Communications, 2023)
